The entries come from a sample that favours hits as a whole.
TTR transcr act: TTR transcription activators in neuroblastoma reporter cells, primary screen, cell-based, luminescence, SH-SY5Y, TTR promoter Gaussia luciferase. 100% = recombinant luciferase protein wells. activation, % at 16.7 µM. 92,000 tested, 1.3% active;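 active = activation above the mean of all tested compounds plus 3 SD, cut at about 9.5% in these data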;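 also: cells exposed to compounds for one day before reading; 0% = median of all test compound wells on the plate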
HuH7 TTR inh: TTR promoter reporter inhibitors in hepatoma cells, counter-screen for TTR transcription activator project, cell-based, luminescence, HuH7 hepatoma. shares compounds with TTR transcr act. HuH7 TTR promoter-Gaussia luciferase reporter. inhibition, % at 16.7 µM. 1,100 tested, 4% active. AID 1117279, 2014;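 active = average inhibition above the solvent-only control wells' mean plus 3 SD, cut at about 15% in these data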;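 also: 0% = cells with DMSO only and 100% = cells with inhibitor control FD; inhibitors lower well luminescence so higher value means more inhibition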
TTR up confirm: TTR transcription activators, retest, confirmation, cell-based, luminescence, SH-SY5Y, triplicate; shares compounds with TTR transcr act; activation, % at 16.7 µM; 1,100 tested, under 10 active; SHSY5Y TTR promoter Gaussia luciferase; 100% = purified Lucia enzyme wells, no cells; AID 1117280, 2014;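 active = mean activation above a set limit taken from the earlier primary screen, cut at about 11% in these data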;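 also: 0% = DMSO-treated cells and 100% = recombinant Lucia luciferase without cells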
* = called active by the depositor.

SMILES	TTR transcr act	others
O=C(N[C@@H]1CCCc2c1cnn2-c1ccc(F)cc1F)c1ccccn1	4
CCOC(=O)CCCNC(=O)O[C@@H]1CC[C@@]23CCCN2C(=O)CCC[C@H]3C1	4
Cc1ccc(NC(=O)N(Cc2cccs2)Cc2cc3cc4c(cc3[nH]c2=O)OCO4)cc1	-2
CCCC[C@H]1C2CC(OC(=O)Nc3ccc(C(F)(F)F)cc3)C(C2)[C@H]2CCCCN21 (stereo partly drawn)	1
CCOC(=O)[C@]12CCCC=C1N(Cc1ccc(OC)cc1)C(=O)[C@@H]2CC(=O)NCc1cccc(C(F)(F)F)c1	-1
COC(=O)c1cnc(NNS(=O)(=O)c2ccc(Cl)cc2)nc1C(F)(F)F	11*	HuH7 TTR inh=-14;TTR up confirm=-1
CCOC(=O)C(C(=O)OCC)N(C#N)c1nc(OC)nc(N(C)C)n1	3
CSc1ccccc1C(=O)Nc1nccs1	-1
C[C@H](NC(=O)[C@H]1N2C(=O)c3ccccc3C2SC1(C)C)C(=O)N1CCCCC1 (stereo partly drawn)	5
COc1ccccc1N(CC(=O)NCC1CCCO1)C(=O)CNS(=O)(=O)c1ccc(Cl)cc1 (stereo not drawn)	2
O=C(Nc1cccc(F)c1)O[C@@H]1CC[C@@]23CCCN2C(=O)CCC[C@H]3C1	1
COc1cc(S(=O)(=O)NC2CCCCC2C)ccc1Cl (stereo not drawn)	3
CC(C)=CCN1CCN(Cc2ccoc2)CC1CCO (stereo not drawn)	-2
CCOc1cc(C(=O)NCCc2ccc(S(N)(=O)=O)cc2)cc(OCC)c1OCC	19*	HuH7 TTR inh=0;TTR up confirm=1
Cc1ccc(CNC(=O)O[C@H]2CC[C@@]34CCCN3C(=O)CCC[C@H]4[C@H]2C)o1	0
Cc1ccc(NC(=O)C(=O)N2CCCC2)cc1Cl	1
COc1ccc(/C(N)=N/OC(=O)COc2ccccc2Cl)cc1	0
COc1ccccc1C(=O)n1ccc2ccc(-c3ccc4ccn(Cc5ccc(C#N)cc5)c4c3)cc21	3
Cc1c(C(=O)N2CCc3ccccc3C2)oc2ccc(S(=O)(=O)N3CCCCCC3)cc12	1
COc1cccc(NC(=O)n2ccc3ccc(-c4ccc5cc[nH]c5c4)cc32)c1	-1
O=C(COc1ccc(F)c(Cl)c1)N[C@H]1CCCN(CC2CC2)C1	0
COc1ccc2c3c([nH]c2c1)[C@]1(CCNC=O)Nc2ccccc2C1=NCC3	0
C[C@@H]1CCN(C2CC2)S(=O)(=O)c2c(cccc2N2CC[C@H](N(C)C)C2)O1	1
COc1ncnc2c1ncn2CCCNCCCN1CCCC1=O	15*	HuH7 TTR inh=-7;TTR up confirm=1
CCOc1ccc(N2C(=O)CC(NCCc3ccncc3)C2=O)cc1 (stereo not drawn)	0
SMILES	TTR transcr act	others
CC(=O)c1cccc(N2C(=NC(=O)CCc3ccccc3)SC3CS(=O)(=O)CC32)c1 (stereo not drawn)	0
COc1ccc(C(=O)COc2nc(C)cc(C)c2C#N)cc1	7
C=CCOc1cccc(C(=O)Nc2ncn[nH]2)c1	1
COC(=O)[C@]12C[C@H](CC(=O)NCc3ccc(C)o3)C(=O)N(Cc3ccc(Cl)cc3Cl)C1=C[C@H](COCc1ccccc1)O[C@@H]2C	0
COc1cccc(NC(=O)Cn2nnc(C(=O)NCc3cccs3)c2N)c1	-2
COC(=O)[C@H](Cc1ccccc1)NP(=O)(OC)[C@@H](C)NC(=O)OCc1ccccc1 (stereo partly drawn)	0
COc1ccc(C(=O)O/N=C(\N)Cc2cccs2)cc1OC	3
COC(=O)C[C@H]1CC[C@@H]2[C@@H](COc3ccc(NS(=O)(=O)c4ccccc4Cl)cc3C(=O)N2C)O1	-2
CC(C)c1ccc(NC2CCCN(C(=O)c3cccs3)C2)cc1 (stereo not drawn)	11*	HuH7 TTR inh=-5;TTR up confirm=-1
C[C@@H]1CN([C@@H](C)CO)C(=O)c2cc(N(C)C)ccc2O[C@@H](C)CCCCO[C@@H]1CN(C)S(=O)(=O)c1cccs1	14*	HuH7 TTR inh=-6;TTR up confirm=0
COC(=O)c1sccc1NC(=O)c1cccc(OC)c1	1
O=C1CSCC(=O)N1c1ccccc1	34*	HuH7 TTR inh=-9;TTR up confirm=0
COC(=O)c1sccc1NC(=O)Nc1cc(C)cc(C)c1	-2
S=c1[nH]nc(-c2ccncc2)n1/N=C/C=C/c1ccccc1	5
Cc1cc([N+](=O)[O-])nn1CCCC(=O)NCc1ccccc1	-1
COC(=O)C[C@H]1CC[C@H]2[C@H](COc3ccc(NS(=O)(=O)c4cccc(OC)c4)cc3C(=O)N2C)O1	0
CC(C)(C)CC(=O)NCc1ccc(F)cc1	15*	HuH7 TTR inh=-15;TTR up confirm=-1
COc1cccc(C2NC(=O)NC(C)=C2C(=O)Nc2ccc(C)cc2)c1 (stereo not drawn)	21*	HuH7 TTR inh=-11;TTR up confirm=0
COc1ccc(C(c2nnnn2Cc2cccs2)N2CCC(C(N)=O)CC2)c(OC)c1 (stereo not drawn)	1
COc1ccc(/C=C/C(=O)OCC(=O)c2c(N)n(C)c(=O)n(C)c2=O)c(OC)c1	9.8*	HuH7 TTR inh=0;TTR up confirm=0
O=c1c2cc3cc(Cl)ccc3nc2ncn1Cc1ccc(Oc2ccccc2)cc1	-1
CCCCOc1ccc(C(=O)NCC(=O)N2CCN(C(=O)c3ccco3)CC2)cc1	-1
Cc1c(-c2ccccc2)nc(N)c(C#N)c1-c1cccnc1	12*	HuH7 TTR inh=-6;TTR up confirm=-1
O=C(Nc1ccc(Cl)cc1Cl)c1ccc(Br)o1	0
Cc1cc(C)nc(NCc2ccc(Cl)cc2)n1	-1
SMILES	TTR transcr act	others
COc1cc(C(C)=O)ccc1OCC(=O)OCCCOC(=O)COc1ccc(C(C)=O)cc1OC	-1
CCN1CCCCC(NC(=O)c2ccccc2OC)C1=O (stereo not drawn)	0
CCOc1cc(CCNC(=O)c2cc(-c3ccccc3)c(N3CCOCC3)s2)ccc1OC	-2
Nc1sccc1C(=O)c1ccccc1	9.9*	HuH7 TTR inh=-6;TTR up confirm=-1
C[C@H]1C(=O)N2[C@@H](C[C@]3(c4c[nH]c5ccccc45)c4ccccc4N(S(=O)(=O)c4ccccc4)[C@H]23)C(=O)N1C	-1
CCOC(=O)[C@@]12CCC3=C1N(CCC3)C(=O)[C@H](CC(=O)NCc1ccc(OC)c(OC)c1)C2	-1
CCN1CCN(S(=O)(=O)c2cccc3nsnc23)CC1	5
COc1ccc2c(c1)C[C@@H]1CC(C)(C)CN1S2(=O)=O	9
COc1cc2cc(CN(CCO)C(=O)c3cccs3)c(=O)[nH]c2cc1OC	33*	HuH7 TTR inh=-11;TTR up confirm=0
O=C(OCc1cn(Cc2c(F)cccc2F)nn1)N1CCCC1	2
COC(=O)CSC1=C(C#N)C(c2ccccc2F)CC(=O)N1 (stereo not drawn)	-1
O=C1Nc2ccccc2C1=O	0
CC(C)(C)n1nnnc1C(c1ccccc1)N1CCCN(Cc2ccc(F)cc2)CC1 (stereo not drawn)	9
COc1ccc(S(=O)(=O)Nc2ccc(NC(C)=O)cc2)cc1	3
